Most compounds without a hit are left out; they make up all but 3.5% or so of the library.
MITF inh = blocks human microphthalmia-associated transcription factor; O75030; AlphaScreen MITF homodimerization, bead proximity signal; inhibition, % at 2.6 µM; 650,000 tested, 0.91% active; in the data active = inhibition above about 50%;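 note: 0% = vehicle wells with protein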
Target sequence (O75030 whole entry, looked up): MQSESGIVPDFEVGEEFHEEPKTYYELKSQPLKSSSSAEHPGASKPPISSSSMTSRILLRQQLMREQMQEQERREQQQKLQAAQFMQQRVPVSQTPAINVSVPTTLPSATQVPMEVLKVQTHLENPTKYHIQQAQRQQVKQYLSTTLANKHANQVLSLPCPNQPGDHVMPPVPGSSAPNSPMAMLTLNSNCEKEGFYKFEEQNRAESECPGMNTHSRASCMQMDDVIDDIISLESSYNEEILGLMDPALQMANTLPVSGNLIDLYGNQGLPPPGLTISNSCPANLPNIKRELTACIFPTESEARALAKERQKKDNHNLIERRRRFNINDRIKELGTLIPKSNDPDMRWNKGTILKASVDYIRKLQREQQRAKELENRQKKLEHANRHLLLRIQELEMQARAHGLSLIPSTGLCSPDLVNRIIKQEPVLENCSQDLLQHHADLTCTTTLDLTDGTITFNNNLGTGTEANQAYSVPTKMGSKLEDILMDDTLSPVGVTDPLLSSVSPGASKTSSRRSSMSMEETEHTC
GPR151 ag = human GPR151 activation | AID 1508602 | 650,000 tested, 1% active | PathHunter beta-arrestin GPR151 cells, luminescence | activation, % at 11.2 µM; in the data active = activation above about 4.9%;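 note: 0% = median of compound wells and 100% = cells with positive control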
TEAD-YAP block = TEAD-YAP interaction inhibition. HEK-TIYL cells, TEAD-Gal4/YAP UAS-luciferase luminescence. 640,000 tested, 1.4% active. inhibition, % at 9.12 µM; in the data active = inhibition above about 32%;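 note: 0% = median of test compound wells and 100% = reference inhibitor wells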
FBW7 activator = human FBW7 E3 ligase activation, primary screen | Q969H0 | AlphaScreen FBW7–phospho-cyclin E peptide binding, activator screen | normalized activity (activation), % at 26.1 µM | 650,000 tested, 0.13% active; in the data active = normalized activity above about 1.9%;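 note: purified mutant Fbw7 with reduced substrate affinity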
GPR151 conf act = confirmation of human GPR151 activators; 6,700 tested, under 10 active; GPR151 PathHunter beta-arrestin cells, luminescence, 90 min; % of EA-reagent control over plate median; activation, % at 11.2 µM; shares compounds with GPR151 ag; AID 1508609;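 active = mean percent activation across replicates above the confirmation screen cutoff of 4.91%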
GPR119 ag = counter-screen for GPR151 activators: effect on human GPR119 | GPR119 PathHunter beta-arrestin cells, luminescence, 90 min; 0 = compound-well median, 100 = enzyme-acceptor control | shares compounds with GPR151 ag | 6,700 tested, 0.3% active | activation, % at 11.2 µM;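 active = mean percent activation in the counterscreen above 29.09%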;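 note: counterscreen on off-target GPR119 to flag nonselective hits from the GPR151 activator screen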
* hit, by the source's call; . = not tested or not shown.

SMILES	MITF inh	GPR151 ag	TEAD-YAP block	FBW7 activator	GPR151 conf act	GPR119 ag
CC(NC(=O)CC1S/C(=N/N=C/c2ccco2)NC1=O)C(=O)O (configuration not stated)	10	5.7*	3	0	-1	-3
CCOc1ccc(/C(O)=C2/C(=O)C(=O)N(Cc3cccnc3)C2c2ccc(C)cc2)cc1C (configuration not stated)	-7	0	-5	0	.	.
COc1cc(C(C)=O)ccc1Oc1ncnc2c1cnn2-c1ccc(C)cc1C	10	1	3	0	.	.
CC(C)NC(=O)C1CC(=O)N(c2ccc(Cl)cc2)C1 (configuration not stated)	3	5.8*	-4	0	0	1
CCCN(CCC)CCCn1cnc2c([nH]c3ccc(OC)cc32)c1=O	-4	5.1*	-1	0	0	5
Cc1ccc(/C(N)=N/OC(=O)COc2ccc(Br)cc2)cc1	1	8.5*	-4	0	0	7
CCN(CC(=O)NC(C)C)C(=O)C(CCSC)NC(=O)c1cccc(C)c1 (configuration not stated)	-9	6.3*	3	0	1	-2
Cc1ccc(S(=O)(=O)n2cc(-c3ccnc(N)c3)c3cc(Br)cnc32)cc1	.	7.6*	.	.	0	-2
CCOc1cc(/C=N\NC(=O)c2n[nH]c3c2CCCC3)ccc1O	14	-1	-7	0	.	.
CCc1ccc(CN2CCN(C3CCCC3)CC2)cc1	41	0	2	0	.	.
COc1ccc(N2CCN(C(=O)CN3CCN(c4cc(Cl)ccc4C)CC3)CC2)cc1	-1	7.2*	-3	0	0	6
CCOc1cccc2c1N(C(C)=O)C(C)(C)c1ssc(=S)c1-2	17	-1	13	0	.	.
Cc1csc2n1c(C(=O)c1ccccc1)c(C)[n+]2-c1ccccc1	3	0	13	0	.	.
Cc1nccn1CCNC(=O)c1cccc2ccccc12	-1	6.0*	1	0	-1	-10
CCCNC(=O)CCc1nc(-c2ccccc2)no1	0	3	-8	0	.	.
COc1ccc(OCCCn2c(C(C)O)nc3ccccc32)cc1 (configuration not stated)	26	-1	3	1	.	.
CCOC(=O)c1c(C)[nH]c(C)c1C(=O)COC(=O)c1ccc(O)cc1	8	-1	-1	0	.	.
O=C(Cc1ccc2c(c1)OCO2)N1CCC(O)(c2cccc(F)c2)CC1	6	6.8*	-6	0	-1	-2
CC(C)[C@H](NC(=O)c1ccccc1F)C(=O)Nc1ccc2c(c1)OCO2	-6	0	-6	0	.	.
O=c1c2ccccc2c2ccccc2c(=O)n1-c1ccc(OC(F)(F)F)cc1	10	5.1*	6	0	-1	-10
O=c1c(O)c(-c2ccc(O)c(O)c2)oc2cc(O)ccc12	23	-2	-24	0	.	.
COc1ccc(/C=C2\Oc3c(ccc(O)c3CN3CCCC3)C2=O)cc1	15	0	2	0	.	.
Cc1cc(C)cc(-n2c(C)cc(/C=C3/C(=N)N4C=CSC4=NC3=O)c2C)c1	8	0	21	0	.	.
COc1ccc(C2=NC(C(C)C)NC(c3cccc(OC)c3O)C2)cc1 (configuration not stated)	6	-1	-72	0	.	.
COc1cccc(C(=O)Nc2cc(=O)n(C)c(=O)n2C)c1	8	10*	13	1	0	-8
SMILES	MITF inh	GPR151 ag	TEAD-YAP block	FBW7 activator	GPR151 conf act	GPR119 ag
CC(C)(COC(=O)c1cccc2ccccc12)N=C1NS(=O)(=O)c2ccccc21	-8	6.1*	-1	0	1	12
C/C(=N\Nc1ccc(S(N)(=O)=O)cc1[N+](=O)[O-])c1cc(Cl)ccc1Cl	-1	0	-7	-1	.	.
CNC(=O)C(=O)NCCN1CCN(Cc2ccc(Br)cc2)CC1	-6	7.8*	8	0	-1	-5
CCn1c(SCC(=O)Nc2ccc(NC(=O)C(C)(C)C)cc2)nnc1-c1ccncc1	-1	-1	7	0	.	.
COc1ccccc1CNC(=O)c1sc2nc(C)nc(N3CCCCC3)c2c1C	5	5.2*	-8	0	0	1
CC(C)N(C(=O)Cn1c(SCC(=O)N2CCCC2)nc2ccccc21)C(C)C	0	7.9*	-5	0	0	5

Bioassay records (PubChem)
